NS1 function inh: inhibitors of influenza NS1 protein function; 270,000 tested, 0.4% active; Potency, µM (highest dose often 46.1 µM); also: actives are rising curves; nearly all actives have a fitted effect of over 50% in size
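Growth recovery, yeast-based: influenza A NS1 expressed in S. cerevisiae causes slow growth, and suppressors are detected by OD600. The parent strain without NS1 is used as positive control.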
Cycloheximide cs: counter-screen for Shiga toxin inhibitors: cycloheximide protein synthesis inhibition. cell reporter, cycloheximide protein synthesis inhibition counterscreen. max response, %. 300,000 tested, 12% active; in the data active = max response mostly above about 13%, no sharp cut-off; inactive = mostly below about 14%; also: read at 38.3 µM for the half of the compounds with a filed dose
Shiga inhibitor: inhibitors of Shiga toxin in Vero cells; inhibition, % at 38.7 µM; 290,000 tested, 9.2% active; Vero cells, Shiga toxin protein synthesis inhibition reporter; AID 2315; in the data active = inhibition mostly above about 28%, no sharp cut-off; inactive = mostly below about 43%
SARS PLP yeast: blocks SARS-CoV papain-like protease in a yeast assay; Potency, µM (doses to about 32.9 µM), most hits filed as activators; 330,000 tested, 0.19% active; AID 485353; S. cerevisiae expressing SARS-CoV PLpro, growth rescue; also: nearly all actives have a fitted effect of over 55% in size
Numbers stand for hits; . = inactive; ? = inconclusive; / = no result given; + = active, no number; [ ] = remark or other dose. Compounds with a hit are over-represented: about 12% of the library has one in this group of screens. Unless noted, calls follow the shape of the full dose curve.

SMILES	NS1 function inh	Cycloheximide cs	Shiga inhibitor	SARS PLP yeast
O=C(Nc1ccon1)c1sc2cc(F)ccc2c1Cl	.	33	75	.
O=C(O)c1ccccc1Nc1cc(Cl)cc(Cl)c1	/	.	.	/
O=C(NC1=NCCS1)c1cccc(S(=O)(=O)N2CCOCC2)c1	/	/	/	.
CC(C)(C)c1ccc(N2C[C@@H](COc3ccc(C(=O)O)cc3)CC2=O)cc1	/	.	.	/
Nc1nnc(/C=C/c2ccccc2)s1	.	44	37	.
CC(=O)Nc1ccc(S(=O)(=O)N2CCN(C(=O)N3CCCCC3)CC2)cc1	.	.	/	.
COC(=O)c1ccccc1OCC(=O)NC1CCCCC1	.	27	132	.
CS(=O)(=O)N(CC(=O)N1CCN(Cc2ccccc2)CC1)c1cccc(F)c1	.	.	.	.
CC(/C=C/c1ccco1)=N\NC(=O)c1cc(C)[nH]n1	.	.	.	.
O=C1N=C(N2CCCC2)S/C1=C\C=C\c1ccccc1	.	47	69	.
CCSc1ccc(-c2nn(-c3ccccc3)cc2/C=C(/C#N)C(=O)NC)cc1	.	.	.	.
C=CCn1c(NCc2ccc(N(C)C)cc2)nc2ccccc21	.	33	+	.
Cc1cccc(NC(=O)NCc2ccc3[nH]c(C)cc3c2)c1	/	21	.	.
Cc1nc(-c2cccs2)sc1C(=O)O	.	.	.	.
COc1cc(/C=N/NC(=O)c2ccncc2)ccc1OCC(=O)Nc1ccccc1	.	30	56	.
O=C(CSc1ccc(-c2ccccn2)nn1)NC1CCCC1	/	.	.	.
C=CCNC(=O)CN(CCc1ccccc1)S(=O)(=O)c1ccccc1	.	.	.	.
CCC1(c2ccc(OC)cc2)NC(=O)N(CC(=O)N2CCc3ccccc32)C1=O (configuration not stated)	/	/	/	.
CCOC(=O)C1(Cc2ccc(OC)cc2)CCN(C(=O)CC2CCC(=O)N2)CC1 (configuration not stated)	.	.	.	.
C=CCSc1nc(N)c2c3c(sc2n1)CN(C)CC3	.	21.3	.	.
Cc1cc(NC(=O)c2c(Cl)cccc2Cl)no1	.	.	.	.
CCCCS/C(N)=N/N=C/c1ccccc1O	.	32	.	.
CC(=O)c1cccc(OCc2cc(C(=O)NCc3nc(C)c(C)s3)no2)c1	.	40	83	.
O=C(CN1CCCC1)Nc1ccc(Oc2ccc(NC(=O)CN3CCCC3)cc2)cc1	.	.	.	.
CSc1nc(-c2ccc(Cl)cc2Cl)[nH]c(=O)c1C#N	.	.	.	.
SMILES	NS1 function inh	Cycloheximide cs	Shiga inhibitor	SARS PLP yeast
COc1ccccc1N1CCN(C(=O)CCNC(=O)Cn2ccc3ccccc3c2=O)CC1	.	.	.	.
Cc1ccc(CN2C(=O)CCC2C(=O)NCc2ccc(F)cc2)cc1 (configuration not stated)	.	.	.	.
O=C(N/N=C/c1ccco1)c1cc(C2CC2)[nH]n1	.	35.2	117.8	.
CN(Cc1cnn(C)c1)Cc1nc(-c2ccc(Cl)cc2)no1	.	16	.	.
N/C(=N\OC(=O)c1ccccc1Cl)c1ccccc1	.	35.1	70.0	.
COc1ccc(C2=NN(CC(=O)NCC(OC)OC)C(=O)CC2)cc1	.	.	.	.
Cc1cccc(-n2cnc3c(c2=O)c2nc4ccccc4nc2n3Cc2ccco2)c1	.	.	.	.
Cc1nnc(SCc2ccc(C(=O)O)cc2)s1	.	.	.	.[6.58 µM]
CN(C)C(=O)c1ccc(COc2ccccc2Br)o1	.	43	86	.
O=C(CCC1CCCCC1)NCCS(=O)(=O)N1CCN(c2ccc(F)cc2)CC1	/	/	/	.
O=C(N/N=C/c1ccccc1F)NC12CC3CC(CC(C3)C1)C2	.	33	54	.
Cc1ccc(/C=N/NC(=O)c2nn(C)cc2Cl)cc1	.	34	47	.
O=C(N/N=C/c1ccccc1F)c1cccc(NC(=O)c2ccccc2Cl)c1	.	26	56	.
O=C(COC(=O)CCC(=O)c1cccs1)NC1CCCCC1	/	/	/	.
COc1ccc(/C=C2/SC(=S)N(CC(=O)O)C2=O)cc1OCc1ccc(Cl)cc1	?	33	42	.
CCc1cccc(C)c1NC(=S)NCc1cccn1C	?	.	.	.
Cc1cc(=O)[nH]c(N/N=C/c2sccc2C)n1	.	47.4	80.9	.
COc1ccc(C2/C=C\CN(C(=O)c3ccc(C)cc3)[C@H](Cc3ccccc3)C(=O)N2Cc2ccc(F)cc2)cc1 (some centres not stated)	.	.	.	.
O=C(N/N=C/c1cccnc1)c1cccs1	.	38	75	.
N#Cc1nc(-c2ccco2)oc1N1CCc2ccccc2C1	.	25.3	90.5	.
COc1ccc(S(=O)(=O)N2CCN(C(=O)/C=C/c3ccco3)CC2)cc1	/	/	/	.
O=C(NCC(c1cccs1)N1CCOCC1)C1CCN(S(=O)(=O)c2c(Cl)cccc2Cl)CC1 (configuration not stated)	/	/	/	.
COc1cc(OC)cc(C(=O)N[C@H](C(=O)OCC(=O)Nc2ccc(C)cc2C)C(C)C)c1	.	.	.	.
Oc1c(Br)cc(/C=N/Nc2nncc3ccccc23)cc1Br	.	30	.	.
C/C(=N\NC(=O)c1ccc(Br)cc1)c1cccc(NC(=O)c2cccnc2)c1	.	.	.	.
SMILES	NS1 function inh	Cycloheximide cs	Shiga inhibitor	SARS PLP yeast
CN(Cc1nccs1)C(=O)C1CCC(=O)N(CCc2ccc(Cl)cc2)C1 (configuration not stated)	.	.	.	.
O=C(COc1ccc(/C=N/NS(=O)(=O)c2ccccc2)cc1)Nc1ccccc1	.	21	.	.
COc1ccccc1-c1nc2ccccc2nc1-c1ccccc1OC	.	.	.	.
O=C(O)c1ccccc1CSc1nnc2c(n1)[nH]c1ccccc12	.	.	.	.
Nc1c(C(=O)N/N=C/c2ccccc2)cnn1-c1ccccc1	.	45	96	.
COc1ccc2cc3c(N)c(C(=O)N4CCCC4)sc3nc2c1	.	69	101	.
O=C(c1cc2ccccc2oc1=O)N(Cc1ccco1)Cc1cccs1	.	17	.	.
CCOc1ncccc1C(=O)OCC(=O)c1cc(OC)ccc1OC	.	.	.	.
COc1cccc(C(=O)COc2ccc3ccc(=O)oc3c2)c1	.	.	.	.
Cc1nc(-c2ccc(C(=O)Nc3cccc(F)c3)cc2)cs1	.	17	18	.
O=C(N/N=C/c1cccc(O)c1)c1ccccc1O	.	49	68	.
Cc1[nH]c2ccccc2c1C(=O)/C=C/c1ccccc1	.	37	56	.
O=C(Nc1ccc(-n2cnnn2)cc1)c1cn2ccccc2n1	.	22	.	.

Source: PubChem BioAssay (National Center for Advancing Translational Sciences (NCATS))
